# According to PMC11062922 (Nature Chemical Biology, 2023):
# Read-outs that look alike come from different tables or passages of the source.
# Tests used:
# Design in all cases: species or system human, MV4-11 + K-562 + COLO205 + SK-N-BE2 + OVCAR-8
# [1] = system: CLK1; conditions: read-out: apparent Kd, n = 1
# [2] = system: CLK4; conditions: read-out: apparent Kd, n = 1
# [3] = system: DYRK1A; conditions: read-out: apparent Kd, n = 1
# [4] = system: JAK2; conditions: read-out: apparent Kd; compound concentrations: 100 nM and 1000 nM (sheet 'Samples'), CATDS: 0.15367863363527601; n = 1
# [5] = system: PTK2; conditions: read-out: apparent Kd; compound concentrations: 100 nM and 1000 nM (sheet 'Samples'), CATDS: 0.76143962131213405; n = 1
# [6] = system: RPS6KA1; conditions: read-out: apparent Kd; compound concentrations: 100 nM and 1000 nM (sheet 'Samples'), CATDS: 9.5788061874141406E-2; n = 1
# [7] = system: RPS6KA3; conditions: read-out: apparent Kd; compound concentrations: 100 nM and 1000 nM (sheet 'Samples'), CATDS: 9.4623993582158103E-2; n = 1
# [8] = system: CSNK1A1; conditions: read-out: apparent Kd, n = 1
# [9] = system: CSNK1D; conditions: read-out: apparent Kd, n = 1
# [10] = system: CSNK1E; conditions: read-out: apparent Kd, n = 1
# [11] = system: MAPK11; conditions: read-out: apparent Kd; compound concentrations:100 nM and 1000 nM (sheet 'Samples'); n = 1
# [12] = system: MAPK14; conditions: read-out: apparent Kd, n = 1
# [13] = system: MAPK9; conditions: read-out: apparent Kd, n = 1
# [14] = system: NLK; conditions: read-out: apparent Kd, n = 1
# [15] = system: PKN3; conditions: read-out: apparent Kd; compound concentrations:100 nM and 1000 nM (sheet 'Samples'); n = 1
# [16] = system: CLK2; conditions: read-out: apparent Kd; compound concentrations: 100 nM and 1000 nM (sheet 'Samples'), CATDS: 1; n = 1
# [17] = system: MAPK10; conditions: read-out: apparent Kd; compound concentrations: 100 nM and 1000 nM (sheet 'Samples'), CATDS: 9.5737343662475993E-2; n = 1
# [18] = system: MAPKAPK2; conditions: read-out: apparent Kd; compound concentrations: 100 nM and 1000 nM (sheet 'Samples'), CATDS: 0.108564299414966; n = 1
# [19] = system: PIP4K2C; conditions: read-out: apparent Kd; compound concentrations: 100 nM and 1000 nM (sheet 'Samples'), CATDS: 7.4110853975201799E-2; n = 1
# [20] = system: CSNK2A1;CSNK2A3; conditions: read-out: apparent Kd; compound concentrations:100 nM and 1000 nM (sheet 'Samples'); n = 1
# [21] = system: FER; conditions: read-out: apparent Kd; compound concentrations:100 nM and 1000 nM (sheet 'Samples'); n = 1
# [22] = system: FES; conditions: read-out: apparent Kd; compound concentrations:100 nM and 1000 nM (sheet 'Samples'); n = 1
# [23] = system: GRK6; conditions: read-out: apparent Kd; compound concentrations:100 nM and 1000 nM (sheet 'Samples'); n = 1
# [24] = system: IGF1R; conditions: read-out: apparent Kd; compound concentrations: 100 nM and 1000 nM (sheet 'Samples'), CATDS: 0.29362976208520802; n = 1
# [25] = system: INSR; conditions: read-out: apparent Kd; compound concentrations:100 nM and 1000 nM (sheet 'Samples'); n = 1
# [26] = system: PIM1; conditions: read-out: apparent Kd; compound concentrations:100 nM and 1000 nM (sheet 'Samples'); n = 1
# [27] = system: PIM2; conditions: read-out: apparent Kd; compound concentrations:100 nM and 1000 nM (sheet 'Samples'); n = 1
# [28] = system: TNK1; conditions: read-out: apparent Kd; compound concentrations:100 nM and 1000 nM (sheet 'Samples'); n = 1
# [29] = system: GSK3B; conditions: read-out: apparent Kd; compound concentrations:100 nM and 1000 nM (sheet 'Samples'); n = 1
# [30] = system: ILK; conditions: read-out: apparent Kd; compound concentrations: 100 nM and 1000 nM (sheet 'Samples'), CATDS: 0.22050260792915999; n = 1
# [31] = system: IRAK3; conditions: read-out: apparent Kd; compound concentrations: 100 nM and 1000 nM (sheet 'Samples'), CATDS: 0.257263100547858; n = 1
# [32] = system: RET; conditions: read-out: apparent Kd; compound concentrations: 100 nM and 1000 nM (sheet 'Samples'), CATDS: 0.29305960370360601; n = 1
# [33] = compound concentrations:100 nM and 1000 nM (sheet 'Samples')
structure (smiles),measurement,setting,value
CCCNC(=O)c1ccc(Nc2ncc(C(F)(F)F)c(Nc3ccccc3C(C)=O)n2)c(Br)c1 [BI00801818],potency estimated from few doses,"[1]; compound concentrations: 100 nM and 1000 nM (sheet 'Samples'), CATDS: 0.21092266840342",154 nM
same,potency estimated from few doses,"[2]; compound concentrations: 100 nM and 1000 nM (sheet 'Samples'), CATDS: 0.13004922294711499",524 nM
same,potency estimated from few doses,"[3]; compound concentrations: 100 nM and 1000 nM (sheet 'Samples'), CATDS: 0.12917753556196801",534 nM
same,potency estimated from few doses,[4],330 nM
same,potency estimated from few doses,[5],11.3 nM
same,potency estimated from few doses,[6],1590 nM
same,potency estimated from few doses,[7],1690 nM
Fc1ccc(-c2ncn(C3CCNCC3)c2-c2ccnc(Oc3ccccc3)n2)cc1 [SB-239272],potency estimated from few doses,[8]; [33],1380 nM
same,potency estimated from few doses,[9]; [33],88.7 nM
same,potency estimated from few doses,[10]; [33],191 nM
same,potency estimated from few doses,[11],45.4 nM
same,potency estimated from few doses,[12]; [33],12.5 nM
same,potency estimated from few doses,[13]; [33],1110 nM
same,potency estimated from few doses,[14]; [33],1500 nM
same,potency estimated from few doses,[15],2090 nM
FC(F)(F)c1cccc(Nc2nccc(-c3cnn4nc(-c5ccccc5)ccc34)n2)c1 [GW819077X],potency estimated from few doses,[16],960 nM
CN1CCC(n2cnc(-c3ccc(F)cc3)c2-c2ccnc(NC3CCNCC3)n2)CC1 [SB-229482],potency estimated from few doses,"[8]; compound concentrations: 100 nM and 1000 nM (sheet 'Samples'), CATDS: 7.6615483507767895E-2",1760 nM
same,potency estimated from few doses,"[9]; compound concentrations: 100 nM and 1000 nM (sheet 'Samples'), CATDS: 0.231386526780439",127 nM
same,potency estimated from few doses,"[10]; compound concentrations: 100 nM and 1000 nM (sheet 'Samples'), CATDS: 0.20184204641009601",159 nM
same,potency estimated from few doses,[17],810 nM
same,potency estimated from few doses,"[12]; compound concentrations: 100 nM and 1000 nM (sheet 'Samples'), CATDS: 0.239197237832417",121 nM
same,potency estimated from few doses,"[13]; compound concentrations: 100 nM and 1000 nM (sheet 'Samples'), CATDS: 0.10171878103733301",682 nM
same,potency estimated from few doses,[18],573 nM
same,potency estimated from few doses,"[14]; compound concentrations: 100 nM and 1000 nM (sheet 'Samples'), CATDS: 8.6878607565958693E-2",1100 nM
same,potency estimated from few doses,[19],2040 nM
COc1cc2c(cc1Nc1nc(Nc3ccsc3C(N)=O)c3cc[nH]c3n1)N(C(=O)CN(C)C)CCC2(C)C [GSK2163632A],potency estimated from few doses,[2]; [33],1180 nM
same,potency estimated from few doses,[20],1950 nM
same,potency estimated from few doses,[21],82.7 nM
same,potency estimated from few doses,[22],212 nM
same,potency estimated from few doses,[23],2050 nM
same,potency estimated from few doses,[24],22 nM
same,potency estimated from few doses,[25],6.22 nM
same,potency estimated from few doses,[26],647 nM
same,potency estimated from few doses,[27],1920 nM
same,potency estimated from few doses,[28],599 nM
O=c1[nH]cc(-c2ccc(O)cc2)c2sc(-c3ccncc3)cc12 [GSK1033723A],potency estimated from few doses,[1]; [33],471 nM
same,potency estimated from few doses,[2]; [33],148 nM
same,potency estimated from few doses,[3]; [33],1550 nM
same,potency estimated from few doses,[29],1220 nM
COc1cc(/C=N/Nc2ncnc3c2cnn3C(C)C)ccc1O [GW644007X],potency estimated from few doses,"[2]; compound concentrations: 100 nM and 1000 nM (sheet 'Samples'), CATDS: 0.240063768784822",1750 nM
same,potency estimated from few doses,[30],2110 nM
same,potency estimated from few doses,[31],1520 nM
same,potency estimated from few doses,[32],1190 nM
